Test [1] relates to CRL-7250. Nature of the test: Cytotoxic Profiling of Annotated Libraries Using Quantitative High-Throughput Screening (AID 1296008). Further: nearly all actives have a fitted effect of over 60% in size. Further: potency means the concentration at half of the fitted maximal effect. On max response: on the % scale 0 is the no-effect control and ±100 the full control effect. Particulars: Five cell lines viability, CellTiter-Glo ATP luminescence, 48-72 h; max response: stronger effect = lower value. In outline:
(§1)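 Cytotoxicity was measured as CellTiter-Glo ATP luminescence, read after 10 min at room temperature. Compound treatment of the cells lasted 48 or 72 hr at 37 degrees Celsius in a qHTS format.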
(Cellular ATP, detected with luciferase, serves as a proxy for viable cell number.)

For test [2], the system named is HEK293. The test is described as above. To be noted: Five cell lines viability, CellTiter-Glo ATP luminescence, 48-72 h; max response: stronger effect = lower value. In outline:
as §1

Test [3] deals with HaCat. The test is described as above. To be noted: Five cell lines viability, CellTiter-Glo ATP luminescence, 48-72 h; max response: stronger effect = lower value. In outline:
as §1

For test [4], the system named is KB-3-1. The description is as above. Particulars: Five cell lines viability, CellTiter-Glo ATP luminescence, 48-72 h; max response: stronger effect = lower value. In outline: as §1
Test [5] concerns NIH3T3. The test is described as above. To be noted: Five cell lines viability, CellTiter-Glo ATP luminescence, 48-72 h; max response: stronger effect = lower value. In a few lines: as §1
Test [6] has as its system HACAT. Nature of the test: qHTS assay to identify novel small-molecules to repurpose for Merkel cell carcinoma treatment (AID 1296009). Further: nearly all actives have a fitted effect of over 60% in size. Further: potency means the concentration at half of the fitted maximal effect. Particulars: MCC and control cell lines, CellTiter-Glo viability, 72 h; at 44.8 µM (top of the series) unless noted. In outline: (§2)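 After compound transfer in DMSO, plates were kept 72 hr at 37 degree celsius. Luminescent ATP signal from CellTiter-Glo served as viability measure, normalized against DMSO and no-cell controls.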
On the technique in general: qHTS replaces the single test concentration by a dilution series.

Test [7] deals with MCC-13. Described as above. Particulars: MCC and control cell lines, CellTiter-Glo viability, 72 h; series mostly up to 46 µM. In outline: as §2
In test [8] the test system is MCC-26. Described as above. Particulars: MCC and control cell lines, CellTiter-Glo viability, 72 h; series mostly up to 46 µM. In outline:
as §2

The subject of test [9] is MKL-1. The test is described as above. Particulars: MCC and control cell lines, CellTiter-Glo viability, 72 h; series mostly up to 46 µM. In a few lines:
as §2

Test [10] relates to MKL-2. The test is described as above. Particulars: MCC and control cell lines, CellTiter-Glo viability, 72 h; series mostly up to 46 µM. In a few lines: as §2
Test [11] concerns UISO. The test is described as above. Particulars: MCC and control cell lines, CellTiter-Glo viability, 72 h; series mostly up to 46 µM. In a few lines:
as §2

Test [12] concerns WaGa. The description is as above. To be noted: MCC and control cell lines, CellTiter-Glo viability, 72 h; series mostly up to 46 µM. In outline:
as §2

Test [13] has as its system C33A. Nature of the test: Primary qHTS to identify gynecologic anti-cancer compounds using libraries of approved drugs and bioactive compounds (AID 1345084). Further: on the % scale 0 is the no-effect control and ±100 the full control effect; nearly all actives have a fitted effect of over 55% in size. Particulars: Gynecologic cancer cell panel viability, ATPlite luminescence, 48 h; series mostly up to 57.5 µM. In outline:
(§3)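 48 h compound exposure at 37 C, 5% CO2; five-point qHTS. ATPlite luminescence readout of cell ATP.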

Test [14] deals with CASKI. The test is described as above. Particulars: Gynecologic cancer cell panel viability, ATPlite luminescence, 48 h; series mostly up to 57.5 µM. In outline:
as §3

Test [15] deals with W2. As to the kind of experiment: qHTS profiling for inhibitors of Plasmodium falciparum proliferation (AID 504749). Further: nearly all actives have a fitted effect of over 60% in size. Further: potency means the concentration at half of the fitted maximal effect. To be noted: P. falciparum in erythrocytes, SYBR Green DNA, 72 h; series mostly up to 28.7 µM. In outline:
(§4)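 Three-day growth assay of blood-stage parasites in erythrocytes (0.3% parasitemia, 2.5% hematocrit) at 37 C, 5% CO2, quantified by SYBR Green DNA staining after overnight detergent lysis.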

Test [16] relates to NIH3T3. As to the kind of experiment: qHTS assay to identify novel small-molecules to repurpose for Merkel cell carcinoma treatment (AID 1296009). Further: nearly all actives have a fitted effect of over 60% in size. Further: potency means the concentration at half of the fitted maximal effect. Particulars: MCC and control cell lines, CellTiter-Glo viability, 72 h; at 44.8 µM (top of the series) unless noted. In outline: as §2
The test system of test [17] is CAOV3. Nature of the test: Primary qHTS to identify gynecologic anti-cancer compounds using libraries of approved drugs and bioactive compounds (AID 1345084). Further: on the % scale 0 is the no-effect control and ±100 the full control effect; nearly all actives have a fitted effect of over 55% in size. Particulars: Gynecologic cancer cell panel viability, ATPlite luminescence, 48 h; series mostly up to 57.5 µM. In outline: as §3
Test [18] concerns TAB113. Nature of the test: qHTS profiling for inhibitors of Plasmodium falciparum proliferation (AID 504749). Further: nearly all actives have a fitted effect of over 60% in size. Further: potency means the concentration at half of the fitted maximal effect. Particulars: P. falciparum in erythrocytes, SYBR Green DNA, 72 h; series mostly up to 28.7 µM. In a few lines: as §4
Test [19] has as its system TAB165. The test is described as above. To be noted: P. falciparum in erythrocytes, SYBR Green DNA, 72 h; series mostly up to 28.7 µM. In outline: as §4
Test [20] has as its system HEK293T. Nature of the test: qHTS assay to identify novel small-molecules to repurpose for Merkel cell carcinoma treatment (AID 1296009). Further: nearly all actives have a fitted effect of over 60% in size. Further: potency means the concentration at half of the fitted maximal effect. Particulars: MCC and control cell lines, CellTiter-Glo viability, 72 h; at 44.8 µM (top of the series) unless noted. In outline: as §2

Values joined by “and” are separate entries in the source; they are usually repeats but may differ in a detail not shown here. Identical values can stand only once. Records with an inconclusive call do not appear. The source holds several records for some structures; these can differ, active in one and inactive in another. A number with no mark means an inactive call. Active and inactive are the calls of the source. The call rests on the fitted dose curve; in most records, active means well fitted curve in the direction sought with a large enough effect; inconclusive means small, poorly fitted or top-dose-only effect, or another doubt; inactive means no such curve, though single readings can be large; an effect the other way counts as inactive or inconclusive.

For the compound `COC(=O)CCc1ccc(OCC(O)CNC(C)C)cc1` (stereo unspecified), the max response in test [1] is -4.17% and 4.01%; in test [2], 1.57% and 1.48%; in test [3], -0.177%; in test [4], 4.51% and -9.53%; in [5], 1.54% and 3.52%. In addition, the result in [3] and in test [6] was inactive. The Potency entry in [7], in test [8], in test [9], in [10], in test [11] and in test [12] was “inactive” throughout. The Potency entry in [13] and in test [14] was “inactive” in each case.

Take `Cc1ccc(C(=O)C(C)CN2CCCCC2)cc1` (stereo unspecified): the Potency was 6.01 µM (active) in [15] and 10.6 µM (active) in [10]. For the same compound, the max response is -2.76% and -2.03% in test [1]; 0.201% in [2]; 7.56% and -13.6% and 2.39% in test [4]; -4.42% in test [5]. The outcome in test [3] and in test [6] was “inactive; activator” in each case. For the same compound, the compound was called inactive in test [5] and in test [16]. The Potency entry in test [7], in test [8], in [9], in test [11], in test [13] and in test [17] was “inactive” in each case. Further, the Potency entry in test [14] is “inactive”.

On to `CN1CCC[C@@H]1c1cccnc1`, for which the Potency result in test [18], in test [19], in [15], in test [7], in [8] and in test [9] was “inactive” in each case. Moreover, the Potency result in [10], in [11], in test [12], in test [13], in [17] and in [14] was “inactive” throughout. Also, the max response in [1] was -7.79%; in test [2], -4.75%; in test [4] it was -0.673%; in test [5], 0.585%. Moreover, the compound was called inactive in test [3] and in [6].

In the case of `C[C@H](CCC(=O)O)[C@H]1CC[C@H]2[C@@H]3C(=O)C[C@@H]4CC(=O)CC[C@]4(C)[C@H]3CC(=O)[C@]12C`, the results for the max response in test [1], in test [4] and in test [5] were -5.31%, -9.72% and -5.45%, respectively. Further, the compound was classed as inactive in test [2], in [3], in [6] and in [20]. Further, the Potency result in test [7], in [9], in test [10], in test [11], in [12] and in [13] was “inactive” each time. In addition, the Potency result in [17] and in test [14] was “inactive” in each case.

For the compound `Cc1c(N(C)CS(=O)(=O)O)c(=O)n(-c2ccccc2)n1C`, the Potency result in test [18], in test [19], in test [15], in test [7], in test [8] and in [9] was “inactive” throughout. In addition, the Potency entry in test [10], in [11], in test [12], in [13], in test [17] and in [14] was “inactive” each time. Besides, the call in [1], in [2], in [3], in [5], in [6] and in [20] was inactive. Also, the result in test [16] was inactive. For the same compound, the max response in test [4] is 16.1%.

`CC(=O)N(O)CCCCCNC(=O)CCC(=O)N(O)CCCCCNC(=O)CCC(=O)N(O)CCCCCN`: the Potency entry in test [18], in test [19], in [15] and in test [14] was “inactive” each time. In addition, the Potency was 2.99 µM (active) in [1]; 52.4 nM (active) and 9.44 µM (active) in test [2]; 1.32 µM (active) in test [3]; 3.35 µM (active) in test [9]; 10.6 µM (active) in test [12]. Also, the max response in test [3] is -20.9%; in [4], 1.85%.

The values above are taken from PubChem BioAssay (NCATS).
